High-throughput results: PubChem BioAssay, The Scripps Research Institute Molecular Screening Center
MITF inh: inhibitors of human MITF | inhibition, % at 2.6 µM | O75030 | actives 0.91% (n = 650,000) | AlphaScreen MITF homodimerization, bead proximity signal; in the data active means inhibition above about 50%;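 further: 0% = vehicle wells with protein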
TEAD-YAP block: TEAD-YAP interaction inhibition; HEK-TIYL cells, TEAD-Gal4/YAP UAS-luciferase luminescence; inhibition, % at 9.12 µM; actives 1.4% (n = 640,000); in the data active means inhibition above about 32%;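 further: 0% = median of test compound wells and 100% = reference inhibitor wells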
GPR151 ag: activates the human receptor GPR151; Q8TDV0; PathHunter beta-arrestin GPR151 cells, luminescence; activation, % at 11.2 µM; actives 1% (n = 650,000); in the data active means activation above about 4.9%;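 further: 0% = median of compound wells and 100% = cells with positive control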
Target sequence (Q8TDV0 whole entry, looked up): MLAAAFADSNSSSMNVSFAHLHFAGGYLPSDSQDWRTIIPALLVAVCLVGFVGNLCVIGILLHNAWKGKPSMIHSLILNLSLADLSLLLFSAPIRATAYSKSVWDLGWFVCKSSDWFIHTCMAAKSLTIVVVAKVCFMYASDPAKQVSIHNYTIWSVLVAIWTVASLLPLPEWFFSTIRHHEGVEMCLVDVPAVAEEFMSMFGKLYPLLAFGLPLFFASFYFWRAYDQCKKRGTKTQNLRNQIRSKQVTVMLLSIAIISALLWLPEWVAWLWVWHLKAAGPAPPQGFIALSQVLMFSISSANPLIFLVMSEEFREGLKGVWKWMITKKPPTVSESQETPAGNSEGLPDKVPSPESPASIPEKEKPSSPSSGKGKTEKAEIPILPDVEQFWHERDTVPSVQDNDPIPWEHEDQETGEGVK
FBW7 act: activators of human E3 ligase FBW7; Q969H0; AlphaScreen FBW7–phospho-cyclin E peptide binding, activator screen; normalized activity (activation), % at 26.1 µM; actives 0.13% (n = 650,000); in the data active means normalized activity above about 1.9%;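 further: purified mutant Fbw7 with reduced substrate affinity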
GPR151 confirm: human GPR151 activation, confirmation screen; shares compounds with GPR151 ag; 6,700 tested, under 10 active; AID 1508609; GPR151 PathHunter beta-arrestin cells, luminescence, 90 min; % of EA-reagent control over plate median; activation, % at 11.2 µM;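 active means mean percent activation across replicates above the confirmation screen cutoff of 4.91%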
GPR119 counter: activates human GPR119 in a GPR151 counter-screen; actives 0.3% (n = 6,700); AID 1508611; activation, % at 11.2 µM; shares compounds with GPR151 ag; GPR119 PathHunter beta-arrestin cells, luminescence, 90 min; 0 = compound-well median, 100 = enzyme-acceptor control;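 active means mean percent activation in the counterscreen above 29.09%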;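 further: counterscreen on off-target GPR119 to flag nonselective hits from the GPR151 activator screen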
An asterisk follows results filed as active. An excerpt weighted towards active compounds, which were near 3.4% of everything screened.

Screening CCNC(=O)N1CCCC(N2CCN(Cc3ccc4c(c3)OCO4)CC2)C1 (centres undefined) returned MITF inh 9.1, TEAD-YAP block -1.9, GPR151 ag 0.3 and FBW7 act 0.1.
`CC1C2(C)OC(=N)C(C#N)(C(c3cccc(F)c3)O2)C1(C#N)C#N` (centres undefined) gave MITF inh 19.3, TEAD-YAP block -0.7, GPR151 ag -0.9 and FBW7 act 0.6.
For CCOC(=O)C1CCN(C(=O)c2cn(-c3ccc(C)c(C)c3)c(=O)c3ccccc23)CC1 the results were MITF inh -2.6, TEAD-YAP block 4.9, GPR151 ag 0.0 and FBW7 act 0.0.
CC(=O)c1ccc(NC(=O)c2ccc(S(=O)(=O)N3CCCC3)cc2)cc1 was read as MITF inh 11.3, TEAD-YAP block 1.3, GPR151 ag 5.0*, FBW7 act 0.3, GPR151 confirm -0.5 and GPR119 counter -13.0.
Screening CC(C)(C)NC(=O)C(c1ccccn1)N(Cc1ccccc1)C(=O)c1csnn1 (centres undefined) returned MITF inh 6.8, TEAD-YAP block 7.5, GPR151 ag 4.9*, FBW7 act 0.6, GPR151 confirm -0.4 and GPR119 counter -3.4.
For CCNC(=O)c1ccc(CN2CCN(c3ccccc3)CC2)cc1 the results were MITF inh -14.2, TEAD-YAP block -1.5, GPR151 ag -0.9 and FBW7 act 0.2.
For CC(=O)NC1=NC(=O)/C(=C/c2cn(Cc3ccc(Cl)c(Cl)c3)nc2-c2ccccc2)S1 the results were MITF inh -3.0, TEAD-YAP block -2.5, GPR151 ag 1.1 and FBW7 act -0.1.
Screening O=C(N/N=C/c1cccc2ccccc12)c1ccccc1[N+](=O)[O-] returned MITF inh 10.4, TEAD-YAP block 3.3, GPR151 ag 10.8*, FBW7 act 0.0, GPR151 confirm -0.3 and GPR119 counter -4.5.
COc1ccccc1CNC(=O)CN(c1cccc(Br)c1)S(C)(=O)=O was read as MITF inh -2.9, TEAD-YAP block 11.2, GPR151 ag 0.3 and FBW7 act -0.1.
COc1ccc(Cc2n[nH]c(=O)c3ccccc23)cc1OC was read as MITF inh -3.9, TEAD-YAP block -9.7, GPR151 ag 5.3*, FBW7 act -0.1, GPR151 confirm 0.7 and GPR119 counter -4.9.
`COc1ccccc1C(=O)N(c1ccc(Cl)cc1)C1C=CS(=O)(=O)C1` (centres undefined) gave MITF inh 9.3, TEAD-YAP block -18.7, GPR151 ag -0.5 and FBW7 act 0.7.
For c1ccc2oc(NC3=NCN(C4CCCCC4)CN3)nc2c1 the results were MITF inh -9.4, TEAD-YAP block -13.5, GPR151 ag 9.9*, FBW7 act 0.1, GPR151 confirm 1.4 and GPR119 counter 4.5.
For Cc1cccc(NC(=O)C2CCCN(S(=O)(=O)c3ccc4[nH]c(=O)ccc4c3)C2)n1 (centres undefined) the results were MITF inh 6.1, TEAD-YAP block 3.5, GPR151 ag 5.3*, FBW7 act 0.1, GPR151 confirm -0.4 and GPR119 counter -12.6.
For COc1ccccc1S(=O)(=O)Cc1ccc(C(=O)N2CCOCC2)o1 the results were MITF inh -7.4, TEAD-YAP block -17.4, GPR151 ag 46.2*, FBW7 act 0.2, GPR151 confirm 0.1 and GPR119 counter 6.0.
`Cc1ccc(C(=O)C2C(c3ccccc3F)NC(=O)NC2(O)C(F)(F)F)cc1` (centres undefined) gave MITF inh -6.3, TEAD-YAP block -2.0, GPR151 ag 6.9*, FBW7 act 0.2, GPR151 confirm 1.3 and GPR119 counter 5.9.
For CCN(CC)C(=O)C1CCCN(c2cc(C(=O)NCCc3ccc(OC)cc3)ccn2)C1 (centres undefined) the results were MITF inh -2.5, TEAD-YAP block -3.4, GPR151 ag 0.4 and FBW7 act -0.1.
Cc1ccccc1CSc1nc2ccccc2c(=O)n1CC1COc2ccccc2O1 (centres undefined) was read as MITF inh 15.7, TEAD-YAP block -7.8, GPR151 ag 0.5 and FBW7 act 0.1.
`Cc1cc(C)c(NC(=O)C2CC=CCC2C(=O)O)c(C)c1` (centres undefined) gave MITF inh 1.4, TEAD-YAP block -2.3, GPR151 ag 0.0 and FBW7 act 0.1.
`CSc1nc2sccn2c(=O)c1C(=O)NCc1ccccc1Oc1ccccc1` gave MITF inh 6.1, TEAD-YAP block 7.5, GPR151 ag 17.3*, FBW7 act 0.3, GPR151 confirm 1.7 and GPR119 counter 5.7.
For O=[N+]([O-])c1ccccc1/C=C/CN1CCN(CCOCCO)CC1 the results were MITF inh 49.1, TEAD-YAP block 5.2, GPR151 ag 5.4*, FBW7 act -0.3, GPR151 confirm 0.1 and GPR119 counter 4.5.
For C/C(=N/NC(=O)c1n[nH]c2c1CCCC2)c1cccc(O)c1 the results were MITF inh -2.8, TEAD-YAP block 22.8, GPR151 ag 0.1 and FBW7 act -0.1.
Screening CCC(C)(C)NC(=O)CN(C(=O)CCC(=O)Nc1nccs1)c1ccccc1C returned MITF inh -9.9, TEAD-YAP block -9.9, GPR151 ag 1.0 and FBW7 act 0.1.
`COc1cc(C(=O)Nc2nnc(Cc3ccc(Cl)cc3)s2)c([N+](=O)[O-])cc1OC` gave MITF inh -1.5, TEAD-YAP block 11.7, GPR151 ag 6.1*, FBW7 act -0.3, GPR151 confirm 1.5 and GPR119 counter -3.0.
For CCCCOC(=O)c1cccc(NC(=S)NC(=O)c2cc(OC)c(OC)c(OC)c2)c1 the results were MITF inh 6.0, TEAD-YAP block -8.3, GPR151 ag 5.1*, FBW7 act -0.1, GPR151 confirm 0.0 and GPR119 counter 0.1.
For O=C(CCc1ccccc1)Nc1nnc(-c2ccc(F)cc2)o1 the results were MITF inh -5.6, TEAD-YAP block -5.6, GPR151 ag 5.7*, FBW7 act -0.1, GPR151 confirm 0.6 and GPR119 counter 7.1.
Screening Fc1ccc2nc(N3CCN(c4nc5ccccc5s4)CC3)sc2c1 returned MITF inh 10.0, TEAD-YAP block 2.4, GPR151 ag 14.7*, FBW7 act 0.1, GPR151 confirm -0.5 and GPR119 counter -7.0.
For CCN1CCC(N(Cc2ccc(F)cc2)C(=O)Nc2cc(F)ccc2F)CC1 the results were MITF inh -4.5, TEAD-YAP block -1.2, GPR151 ag 5.1*, FBW7 act 0.0, GPR151 confirm -0.4 and GPR119 counter 9.6.
